The source of these data is PMC7862700, “An all-to-all approach to the identification of sequence-specific readers for epigenetic DNA modifications on cytosine”.

Common to all, as to assay: DAPPL (digital affinity profiling via proximity ligation, sequencing); 10 mM Tris-HCl pH 7.5, 50 mM NaCl, 1 mM DTT, 4% glycerol, room temperature, 30 min; GST-TFs on glutathione beads, 16-mer random dsDNA library, 0.1% formaldehyde crosslink after washing; high values mean tight binding
One test concerns the target T1, FEV (Homo sapiens, UniProt Q99581 1-238).
T1 sequence: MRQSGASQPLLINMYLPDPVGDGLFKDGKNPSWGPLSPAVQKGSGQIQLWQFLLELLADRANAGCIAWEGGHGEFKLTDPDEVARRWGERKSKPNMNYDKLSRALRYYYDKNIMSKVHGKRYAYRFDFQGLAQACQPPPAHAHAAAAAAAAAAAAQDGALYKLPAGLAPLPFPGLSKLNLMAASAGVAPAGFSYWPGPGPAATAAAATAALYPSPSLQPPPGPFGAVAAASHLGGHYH
Conditions: protein: recombinant; tags: N-terminal GST; dsDNA, one strand shown. The procedure, abridged: (§1)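 In yeast, human transcription factors were expressed with a GST fusion, then pulled down on glutathione beads and given DNA barcodes. Pooled with a tag-only sample, they were exposed to 200 nmole of a 16-mer random double-stranded DNA library (Tris/NaCl/DTT/glycerol buffer, room temperature, 30 min), washed, crosslinked with 0.1% formaldehyde, proximity-ligated using BsaI/T4 ligase for 1 h at 37 °C, PCR-amplified and read on an Illumina NextSeq500. Each hexamer's frequency of reads for a factor, divided by the matching frequency for the tag-only sample, gives the binding signal.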

In the next test the target is ETV5 (Homo sapiens, UniProt P41161 1-510). Conditions: protein: recombinant; tags: N-terminal GST; dsDNA, one strand shown. A digest of the protocol:
as §1

The target of another test is HSF1 (Homo sapiens, UniProt Q00613 1-529). The note with it: protein: recombinant; tags: N-terminal GST; chain copies: 3; dsDNA, one strand shown. The procedure, abridged:
as §1

The next test deals with T2, SPIC (Homo sapiens, UniProt Q8N5J4 1-248).
T2 sequence: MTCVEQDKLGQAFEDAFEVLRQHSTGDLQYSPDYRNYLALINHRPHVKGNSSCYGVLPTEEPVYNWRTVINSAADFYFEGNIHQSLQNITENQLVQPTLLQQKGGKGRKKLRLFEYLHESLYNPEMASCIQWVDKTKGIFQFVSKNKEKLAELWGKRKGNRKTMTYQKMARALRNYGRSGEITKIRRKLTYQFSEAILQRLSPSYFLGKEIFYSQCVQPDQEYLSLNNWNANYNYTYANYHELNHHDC
Conditions: protein: recombinant; tags: N-terminal GST; dsDNA, one strand shown. The procedure, abridged:
as §1

The target of a further test is ELF4 (Homo sapiens, UniProt Q99607 1-663). The note with it: protein: recombinant; tags: N-terminal GST; dsDNA, one strand shown. The procedure, abridged: as §1
Chain of ELF4 (Q99607 whole entry): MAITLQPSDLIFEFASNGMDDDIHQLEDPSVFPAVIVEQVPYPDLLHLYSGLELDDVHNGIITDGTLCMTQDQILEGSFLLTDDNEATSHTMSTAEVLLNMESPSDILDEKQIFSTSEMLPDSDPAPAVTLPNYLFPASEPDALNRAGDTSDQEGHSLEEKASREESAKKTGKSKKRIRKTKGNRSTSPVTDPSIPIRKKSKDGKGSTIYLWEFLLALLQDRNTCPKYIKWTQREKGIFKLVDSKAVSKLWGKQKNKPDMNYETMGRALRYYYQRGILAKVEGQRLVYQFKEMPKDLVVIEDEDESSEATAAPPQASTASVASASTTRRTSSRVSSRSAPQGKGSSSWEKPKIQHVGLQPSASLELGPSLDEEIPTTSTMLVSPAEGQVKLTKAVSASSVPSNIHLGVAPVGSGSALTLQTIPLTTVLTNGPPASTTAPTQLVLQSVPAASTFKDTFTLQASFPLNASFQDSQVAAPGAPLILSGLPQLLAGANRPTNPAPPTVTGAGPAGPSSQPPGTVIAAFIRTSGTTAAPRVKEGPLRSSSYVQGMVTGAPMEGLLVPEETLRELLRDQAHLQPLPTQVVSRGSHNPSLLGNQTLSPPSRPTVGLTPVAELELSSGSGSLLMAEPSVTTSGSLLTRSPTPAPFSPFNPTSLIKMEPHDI
The target of a further test is T3, ELK4 (Homo sapiens, UniProt P28324-2 1-405).
T3 sequence: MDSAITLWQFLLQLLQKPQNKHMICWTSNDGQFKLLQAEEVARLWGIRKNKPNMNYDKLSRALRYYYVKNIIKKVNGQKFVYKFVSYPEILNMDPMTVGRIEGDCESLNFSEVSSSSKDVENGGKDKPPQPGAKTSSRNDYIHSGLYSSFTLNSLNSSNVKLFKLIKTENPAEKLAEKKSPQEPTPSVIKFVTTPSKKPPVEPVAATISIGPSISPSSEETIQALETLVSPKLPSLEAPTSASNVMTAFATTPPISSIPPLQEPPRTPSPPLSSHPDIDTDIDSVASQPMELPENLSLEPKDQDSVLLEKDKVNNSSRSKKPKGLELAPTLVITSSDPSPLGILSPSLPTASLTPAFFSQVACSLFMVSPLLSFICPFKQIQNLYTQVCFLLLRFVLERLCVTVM
Conditions: protein: recombinant; tags: N-terminal GST; dsDNA, one strand shown. The procedure, abridged: as §1

The target in another test is T4, ETV2 (Homo sapiens, UniProt O00321 1-342).
T4 sequence: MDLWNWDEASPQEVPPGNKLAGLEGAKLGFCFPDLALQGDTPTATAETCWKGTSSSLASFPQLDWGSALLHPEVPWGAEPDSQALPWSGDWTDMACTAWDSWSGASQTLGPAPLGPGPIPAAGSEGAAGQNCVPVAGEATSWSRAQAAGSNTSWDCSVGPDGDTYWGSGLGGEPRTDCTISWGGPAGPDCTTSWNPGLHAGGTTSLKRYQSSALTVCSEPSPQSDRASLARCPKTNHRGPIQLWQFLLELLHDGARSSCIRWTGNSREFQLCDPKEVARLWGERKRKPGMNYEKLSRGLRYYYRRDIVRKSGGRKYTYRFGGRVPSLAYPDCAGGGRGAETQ
Conditions: protein: recombinant; tags: N-terminal GST; dsDNA, one strand shown. A digest of the protocol: as §1

A further test concerns the target T5, ELF3 (Homo sapiens, UniProt P78545 1-371).
T5 sequence: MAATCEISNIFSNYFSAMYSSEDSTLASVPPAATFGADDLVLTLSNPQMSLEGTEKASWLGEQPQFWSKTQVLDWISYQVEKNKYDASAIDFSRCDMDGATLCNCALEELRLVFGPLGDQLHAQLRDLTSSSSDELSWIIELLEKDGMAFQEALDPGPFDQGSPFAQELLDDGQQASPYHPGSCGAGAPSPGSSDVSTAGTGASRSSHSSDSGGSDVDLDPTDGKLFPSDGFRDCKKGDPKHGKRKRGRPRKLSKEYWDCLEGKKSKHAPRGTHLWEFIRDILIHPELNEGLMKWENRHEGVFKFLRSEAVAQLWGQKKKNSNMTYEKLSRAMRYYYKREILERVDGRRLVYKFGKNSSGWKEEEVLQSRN
Conditions: protein: recombinant; tags: N-terminal GST; dsDNA, one strand shown. A digest of the protocol:
as §1

Another test addresses CRX (Homo sapiens, UniProt O43186 1-299). Conditions: protein: recombinant; tags: N-terminal GST; dsDNA, one strand shown. A digest of the protocol:
as §1

In another test the target is ETV1 (Homo sapiens, UniProt P50549 1-477). Conditions: protein: recombinant; tags: N-terminal GST; dsDNA, one strand shown. The procedure, abridged:
as §1

For a further test, the target named is T6, ERF (Homo sapiens, UniProt P50548 1-548).
T6 sequence: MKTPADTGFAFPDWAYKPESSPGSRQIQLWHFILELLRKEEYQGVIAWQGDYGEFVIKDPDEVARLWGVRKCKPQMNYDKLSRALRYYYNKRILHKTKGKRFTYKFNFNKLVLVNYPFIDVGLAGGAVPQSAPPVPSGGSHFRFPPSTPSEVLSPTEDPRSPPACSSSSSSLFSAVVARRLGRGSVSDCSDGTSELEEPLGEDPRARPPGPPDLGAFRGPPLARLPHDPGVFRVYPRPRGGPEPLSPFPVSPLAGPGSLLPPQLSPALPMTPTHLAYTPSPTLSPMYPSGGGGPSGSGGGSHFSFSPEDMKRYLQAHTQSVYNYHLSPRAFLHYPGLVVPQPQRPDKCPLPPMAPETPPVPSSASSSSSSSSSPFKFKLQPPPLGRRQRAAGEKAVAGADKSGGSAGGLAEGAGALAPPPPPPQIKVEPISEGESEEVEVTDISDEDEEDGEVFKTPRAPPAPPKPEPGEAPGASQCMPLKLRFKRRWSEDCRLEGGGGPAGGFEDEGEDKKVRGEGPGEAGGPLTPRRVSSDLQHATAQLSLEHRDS
The note with it: protein: recombinant; tags: N-terminal GST; dsDNA, one strand shown. The procedure, abridged: as §1

The next test deals with T7, ETV3L (Homo sapiens, UniProt Q6ZN32 1-361).
T7 sequence: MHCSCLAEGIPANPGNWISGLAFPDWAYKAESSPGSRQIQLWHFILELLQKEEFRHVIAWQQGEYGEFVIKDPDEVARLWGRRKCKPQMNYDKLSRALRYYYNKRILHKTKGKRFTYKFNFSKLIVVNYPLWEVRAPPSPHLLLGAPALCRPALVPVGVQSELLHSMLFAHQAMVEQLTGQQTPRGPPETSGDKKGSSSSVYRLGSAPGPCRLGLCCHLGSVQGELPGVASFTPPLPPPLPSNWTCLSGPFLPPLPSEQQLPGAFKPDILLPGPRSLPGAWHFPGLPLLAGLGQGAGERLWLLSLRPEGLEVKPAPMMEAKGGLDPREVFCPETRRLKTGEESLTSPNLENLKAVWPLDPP
Conditions: protein: recombinant; tags: N-terminal GST; dsDNA, one strand shown. A digest of the protocol:
as §1

A further test deals with T8, ETS2 (Homo sapiens, UniProt P15036 1-469).
T8 sequence: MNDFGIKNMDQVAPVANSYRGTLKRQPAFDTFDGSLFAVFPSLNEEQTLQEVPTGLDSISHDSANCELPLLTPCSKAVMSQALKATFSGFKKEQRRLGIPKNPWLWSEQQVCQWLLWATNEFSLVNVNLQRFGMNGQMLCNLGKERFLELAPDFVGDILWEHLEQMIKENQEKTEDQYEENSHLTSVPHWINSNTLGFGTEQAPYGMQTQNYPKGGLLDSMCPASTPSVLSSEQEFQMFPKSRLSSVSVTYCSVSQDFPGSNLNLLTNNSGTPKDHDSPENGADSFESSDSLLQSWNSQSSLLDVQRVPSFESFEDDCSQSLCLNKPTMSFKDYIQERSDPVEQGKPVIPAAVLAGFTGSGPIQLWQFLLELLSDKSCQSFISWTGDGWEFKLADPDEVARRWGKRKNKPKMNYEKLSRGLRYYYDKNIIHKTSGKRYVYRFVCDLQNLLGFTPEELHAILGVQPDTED
The note with it: protein: recombinant; tags: N-terminal GST; dsDNA, one strand shown. A digest of the protocol: as §1

Another test addresses T9, SPDEF (Homo sapiens, UniProt O95238 1-335).
T9 sequence: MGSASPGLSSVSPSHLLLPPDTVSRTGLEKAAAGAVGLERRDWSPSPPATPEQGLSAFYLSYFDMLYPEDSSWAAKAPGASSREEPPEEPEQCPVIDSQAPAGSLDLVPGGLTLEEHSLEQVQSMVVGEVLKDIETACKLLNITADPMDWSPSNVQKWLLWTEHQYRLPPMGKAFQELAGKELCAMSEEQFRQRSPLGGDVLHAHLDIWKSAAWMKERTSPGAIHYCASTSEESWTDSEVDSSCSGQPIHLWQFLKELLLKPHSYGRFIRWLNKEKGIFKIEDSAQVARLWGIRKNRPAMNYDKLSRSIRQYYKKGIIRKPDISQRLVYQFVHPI
The note with it: protein: recombinant; tags: N-terminal GST; dsDNA, one strand shown. A digest of the protocol: as §1

Another test has as its target T10, ETV7 (Homo sapiens, UniProt Q9Y603 1-341).
T10 sequence: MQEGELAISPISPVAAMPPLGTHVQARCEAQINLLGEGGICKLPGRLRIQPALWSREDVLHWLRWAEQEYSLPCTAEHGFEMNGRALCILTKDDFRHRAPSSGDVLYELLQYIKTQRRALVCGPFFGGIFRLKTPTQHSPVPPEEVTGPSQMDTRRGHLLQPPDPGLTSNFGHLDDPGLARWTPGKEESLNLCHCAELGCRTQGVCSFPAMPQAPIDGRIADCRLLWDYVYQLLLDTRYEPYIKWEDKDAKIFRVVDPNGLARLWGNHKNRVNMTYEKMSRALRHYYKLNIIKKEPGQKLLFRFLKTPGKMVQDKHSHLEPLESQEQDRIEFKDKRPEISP
Conditions: protein: recombinant; tags: N-terminal GST; dsDNA, one strand shown. The procedure, abridged: as §1

In the next test the target is T11, ELF5 (Homo sapiens, UniProt Q9UKW6-2 1-255).
T11 sequence: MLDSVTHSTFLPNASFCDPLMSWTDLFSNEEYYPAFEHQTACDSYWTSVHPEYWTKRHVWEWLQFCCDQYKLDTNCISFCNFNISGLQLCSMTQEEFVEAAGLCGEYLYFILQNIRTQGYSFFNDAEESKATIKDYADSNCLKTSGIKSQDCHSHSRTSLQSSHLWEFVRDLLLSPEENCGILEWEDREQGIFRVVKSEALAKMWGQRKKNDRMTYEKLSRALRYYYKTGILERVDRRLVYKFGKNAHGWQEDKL
The note with it: protein: recombinant; tags: N-terminal GST; dsDNA, one strand shown. The procedure, abridged:
as §1

The target of another test is T12, ETV3 (Homo sapiens, UniProt P41162-2 1-143).
T12 sequence: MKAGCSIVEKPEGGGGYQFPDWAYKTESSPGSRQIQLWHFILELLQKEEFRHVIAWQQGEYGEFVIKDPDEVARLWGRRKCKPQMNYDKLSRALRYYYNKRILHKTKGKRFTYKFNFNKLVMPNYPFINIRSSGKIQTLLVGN
The note with it: protein: recombinant; tags: N-terminal GST; dsDNA, one strand shown. The procedure, abridged:
as §1

The target in a further test is ETV6 (Homo sapiens, UniProt P41212 1-452). The note with it: protein: recombinant; tags: N-terminal GST; dsDNA, one strand shown. A digest of the protocol:
as §1

Chain of ETV6 (P41212 whole entry): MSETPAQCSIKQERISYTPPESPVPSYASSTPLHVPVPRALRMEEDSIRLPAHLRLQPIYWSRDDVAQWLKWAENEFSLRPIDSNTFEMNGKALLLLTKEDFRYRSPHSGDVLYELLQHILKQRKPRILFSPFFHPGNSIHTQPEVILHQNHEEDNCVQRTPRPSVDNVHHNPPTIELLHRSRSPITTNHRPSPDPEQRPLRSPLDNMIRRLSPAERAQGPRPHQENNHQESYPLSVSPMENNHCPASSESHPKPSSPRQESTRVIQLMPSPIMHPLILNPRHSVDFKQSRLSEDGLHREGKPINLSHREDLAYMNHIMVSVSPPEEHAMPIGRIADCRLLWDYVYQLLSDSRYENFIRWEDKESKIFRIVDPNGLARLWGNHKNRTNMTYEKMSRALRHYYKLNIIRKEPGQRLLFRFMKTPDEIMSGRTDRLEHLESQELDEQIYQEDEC
Chain of ETV5 (P41161 whole entry): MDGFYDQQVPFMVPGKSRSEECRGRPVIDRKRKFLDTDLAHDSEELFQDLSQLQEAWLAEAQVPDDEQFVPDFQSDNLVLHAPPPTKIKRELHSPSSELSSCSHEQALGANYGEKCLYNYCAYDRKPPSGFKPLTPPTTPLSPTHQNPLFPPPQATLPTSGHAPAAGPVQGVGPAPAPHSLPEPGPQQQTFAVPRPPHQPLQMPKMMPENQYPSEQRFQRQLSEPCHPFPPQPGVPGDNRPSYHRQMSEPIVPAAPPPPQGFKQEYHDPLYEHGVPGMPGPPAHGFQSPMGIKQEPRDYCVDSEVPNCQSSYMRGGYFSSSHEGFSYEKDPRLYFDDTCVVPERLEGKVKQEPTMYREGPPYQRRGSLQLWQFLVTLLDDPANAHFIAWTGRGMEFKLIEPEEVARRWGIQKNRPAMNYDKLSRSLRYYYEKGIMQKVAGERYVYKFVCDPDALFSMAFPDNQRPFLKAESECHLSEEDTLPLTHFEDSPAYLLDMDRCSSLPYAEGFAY
Chain of HSF1 (Q00613 whole entry): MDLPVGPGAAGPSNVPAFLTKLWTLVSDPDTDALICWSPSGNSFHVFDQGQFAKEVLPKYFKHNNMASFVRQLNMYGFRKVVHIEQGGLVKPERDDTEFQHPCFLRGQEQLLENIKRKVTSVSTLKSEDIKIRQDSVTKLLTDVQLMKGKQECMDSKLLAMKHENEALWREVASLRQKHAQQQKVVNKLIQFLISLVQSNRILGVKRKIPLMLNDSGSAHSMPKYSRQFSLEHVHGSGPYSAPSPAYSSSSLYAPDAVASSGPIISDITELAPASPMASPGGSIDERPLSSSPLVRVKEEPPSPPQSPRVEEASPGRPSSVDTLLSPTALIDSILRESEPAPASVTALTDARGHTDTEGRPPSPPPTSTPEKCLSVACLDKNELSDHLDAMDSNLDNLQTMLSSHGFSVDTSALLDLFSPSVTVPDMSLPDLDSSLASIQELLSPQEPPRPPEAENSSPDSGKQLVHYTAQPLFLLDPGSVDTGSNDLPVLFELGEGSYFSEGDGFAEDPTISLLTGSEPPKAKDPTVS
Chain of CRX (O43186 whole entry): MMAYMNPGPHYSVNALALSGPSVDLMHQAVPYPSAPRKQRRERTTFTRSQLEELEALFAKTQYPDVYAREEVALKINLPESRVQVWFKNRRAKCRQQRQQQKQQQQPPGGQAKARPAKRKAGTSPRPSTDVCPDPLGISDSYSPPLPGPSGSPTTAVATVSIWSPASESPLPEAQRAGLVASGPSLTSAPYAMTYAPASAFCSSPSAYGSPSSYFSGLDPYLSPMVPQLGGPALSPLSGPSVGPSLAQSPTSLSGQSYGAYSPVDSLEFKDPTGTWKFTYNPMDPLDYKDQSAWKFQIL
Chain of ETV1 (P50549 whole entry): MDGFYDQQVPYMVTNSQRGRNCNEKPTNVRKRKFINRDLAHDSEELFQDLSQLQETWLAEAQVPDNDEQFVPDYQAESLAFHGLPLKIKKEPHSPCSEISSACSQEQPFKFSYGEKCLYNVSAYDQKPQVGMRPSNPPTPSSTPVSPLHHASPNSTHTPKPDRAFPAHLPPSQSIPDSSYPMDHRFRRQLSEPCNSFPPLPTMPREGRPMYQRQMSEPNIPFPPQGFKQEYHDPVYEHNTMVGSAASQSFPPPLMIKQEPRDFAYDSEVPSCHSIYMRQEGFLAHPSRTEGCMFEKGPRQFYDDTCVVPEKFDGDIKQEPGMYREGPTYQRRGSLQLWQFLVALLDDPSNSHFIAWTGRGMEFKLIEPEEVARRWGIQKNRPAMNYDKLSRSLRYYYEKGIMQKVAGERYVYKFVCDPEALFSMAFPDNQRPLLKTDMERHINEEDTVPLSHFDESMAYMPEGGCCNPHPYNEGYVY

Consider TGTTCT, for which the binding signal is 1.28 fold enrichment (6-mer frequency, TF over GST control) with FEV; 1.32 fold enrichment (6-mer frequency, TF over GST control) in the test with ETV5; 2.8 fold enrichment (6-mer frequency, TF over GST control) in the test with HSF1; 1.45 fold enrichment (6-mer frequency, TF over GST control) with SPIC; 1.42 fold enrichment (6-mer frequency, TF over GST control) with ELF4; 1.3 fold enrichment (6-mer frequency, TF over GST control) in the test with ELK4. Moreover, the binding signal with ETV2 was 1.23 fold enrichment (6-mer frequency, TF over GST control); with ELF3, 1.38 fold enrichment (6-mer frequency, TF over GST control); with CRX, 1.45 fold enrichment (6-mer frequency, TF over GST control); with ETV1, 1.39 fold enrichment (6-mer frequency, TF over GST control); with ERF it was 1.39 fold enrichment (6-mer frequency, TF over GST control); in the test with ETV3L, 1.43 fold enrichment (6-mer frequency, TF over GST control). Moreover, the binding signal was 1.18 fold enrichment (6-mer frequency, TF over GST control) with ETS2; 1.22 fold enrichment (6-mer frequency, TF over GST control) with SPDEF; 1.22 fold enrichment (6-mer frequency, TF over GST control) with ETV7; 1.37 fold enrichment (6-mer frequency, TF over GST control) with ELF5; 1.27 fold enrichment (6-mer frequency, TF over GST control) with ETV3; 1.37 fold enrichment (6-mer frequency, TF over GST control) in the test with ETV6.
